Reference: PubChem BioAssay
For some assays here: Potency and affinity values are given separately. Activity calls are given as the source filed them. Unless noted, the rule behind the calls is not given here.

Key:
[1] = antimalarial activity against Dd2 strain (AID 2302;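 active = growth inhibition above 50% at the single 2 µM test dose, taken to imply half-maximal potency below 2 µM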;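 note: 0% = DMSO untreated growth and 100% = chloroquine plus artemisinin killed control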); conditions: P. falciparum Dd2 in RBCs, LDH growth readout, 72 h; at 2 µM; stronger effect = higher value
[2] = HepG2 cytotoxicity, primary screen, cytotoxicity control for P. falciparum antimalarial project, cell-based, ATP luminescence (AID 2303;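 active = inhibition above 50%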;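 note: 0% = DMSO wells and 100% = digitonin-killed cells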); conditions: HepG2 viability, 24-48 h, at 10 µM, stronger effect = higher value
[3] = biological target: L-lactate dehydrogenase (Plasmodium falciparum (isolate CDC / Honduras)) (UniProt Q27743); test: PfLDH activity inhibition – cell lysate, 3D7 strain, counter-screen for P. falciparum growth inhibition project (AID 2304);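 note: 0% = vehicle and 100% = reference inhibitor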; conditions: P. falciparum 3D7 crude extract, LDH APAD/NBT absorbance; at 2 µM; stronger effect = higher value
[4] = inhibition of 3D7 malaria parasite growth – strain 3D7 (AID 2306);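 note: 0% = DMSO wells and 100% = chloroquine plus artemisinin control wells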; conditions: P. falciparum 3D7 erythrocytic growth, LDH absorbance, 72 h; at 2 µM; stronger effect = higher value
[5] = biological target: Calcium-dependent protein kinase 1 (Plasmodium falciparum (isolate 3D7)) (UniProt P62344); test: PfCDPK1 kinase inhibitors, biochemical, TCAMS library (AID 1159585; cut-off not given, nearly all actives have IC50 up to about 0.98 µM;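 note: inhibitors leave more ATP so luminescence rises with inhibition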); conditions: recombinant PfCDPK1, Kinase-Glo ATP depletion luminescence
[6] = biological target: Plasmodium falciparum protein kinase 6 (PK6, PF3D7_1337100) (UniProt Q8IDW1); test: PfPK6 kinase inhibitors, biochemical, TCAMS library (AID 1159586); conditions: recombinant PfPK6, Kinase-Glo ATP depletion luminescence
[7] = biological target: Protein kinase 7 (PK7), Plasmodium falciparum 3D7 (PF3D7_0213400) (UniProt Q7YTF7); test: inhibition of Plasmodium PK7 catalytic activity – biochemical, TCAMS antimalarial set, Kinase-Glo luminescence (AID 1159587); conditions: recombinant PfPK7, Kinase-Glo ATP depletion luminescence
[8] = biological target: Calcium-dependent protein kinase 4 (Plasmodium falciparum (isolate 3D7)) (UniProt Q8IBS5); test: PfCDPK4 kinase inhibitors, biochemical, TCAMS library (AID 1159588; cut-off not given, nearly all actives have IC50 up to about 0.91 µM); conditions: recombinant PfCDPK4, Kinase-Glo ATP depletion luminescence
Chain of Calcium-dependent protein kinase 4 (Plasmodium falciparum (isolate 3D7)) (Q8IBS5 whole entry, looked up): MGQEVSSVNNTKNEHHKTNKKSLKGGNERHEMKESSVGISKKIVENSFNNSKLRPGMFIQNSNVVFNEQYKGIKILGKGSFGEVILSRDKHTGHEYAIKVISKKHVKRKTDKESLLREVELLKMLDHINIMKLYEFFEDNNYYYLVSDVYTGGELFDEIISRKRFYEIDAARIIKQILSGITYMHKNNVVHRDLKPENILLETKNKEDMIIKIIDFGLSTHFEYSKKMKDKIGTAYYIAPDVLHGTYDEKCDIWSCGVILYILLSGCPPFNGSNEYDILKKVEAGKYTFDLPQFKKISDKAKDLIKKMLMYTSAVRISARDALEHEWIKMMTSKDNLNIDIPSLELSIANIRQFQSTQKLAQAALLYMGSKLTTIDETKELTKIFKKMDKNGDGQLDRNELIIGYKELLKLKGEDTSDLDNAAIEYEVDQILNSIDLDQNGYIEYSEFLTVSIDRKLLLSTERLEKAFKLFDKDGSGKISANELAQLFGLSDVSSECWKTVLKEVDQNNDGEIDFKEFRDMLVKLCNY

Chain of L-lactate dehydrogenase (Plasmodium falciparum (isolate CDC / Honduras)) (Q27743 whole entry, looked up): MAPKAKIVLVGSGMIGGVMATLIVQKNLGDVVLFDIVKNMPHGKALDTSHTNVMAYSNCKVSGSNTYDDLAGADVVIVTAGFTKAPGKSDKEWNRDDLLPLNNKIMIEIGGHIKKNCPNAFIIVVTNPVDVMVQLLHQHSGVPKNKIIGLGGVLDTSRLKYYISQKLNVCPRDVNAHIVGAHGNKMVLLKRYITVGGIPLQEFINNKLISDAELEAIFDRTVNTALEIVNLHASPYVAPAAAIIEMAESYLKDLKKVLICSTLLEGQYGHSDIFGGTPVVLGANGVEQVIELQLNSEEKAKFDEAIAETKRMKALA
Chain of Calcium-dependent protein kinase 1 (Plasmodium falciparum (isolate 3D7)) (P62344 whole entry, looked up): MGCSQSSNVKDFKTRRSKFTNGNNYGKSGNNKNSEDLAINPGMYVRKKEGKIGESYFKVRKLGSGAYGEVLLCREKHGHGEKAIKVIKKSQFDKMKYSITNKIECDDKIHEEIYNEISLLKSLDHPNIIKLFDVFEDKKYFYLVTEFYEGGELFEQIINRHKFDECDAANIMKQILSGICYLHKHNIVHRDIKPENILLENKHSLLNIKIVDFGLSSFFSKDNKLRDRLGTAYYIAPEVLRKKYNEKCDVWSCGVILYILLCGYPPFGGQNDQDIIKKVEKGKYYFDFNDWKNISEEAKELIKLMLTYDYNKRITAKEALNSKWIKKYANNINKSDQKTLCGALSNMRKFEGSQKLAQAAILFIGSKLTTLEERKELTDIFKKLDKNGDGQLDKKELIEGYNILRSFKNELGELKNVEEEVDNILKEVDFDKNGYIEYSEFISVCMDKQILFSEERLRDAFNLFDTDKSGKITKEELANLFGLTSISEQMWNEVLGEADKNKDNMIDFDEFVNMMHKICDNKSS
Chain of Plasmodium falciparum protein kinase 6 (PK6, PF3D7_1337100) (Q8IDW1 1-305): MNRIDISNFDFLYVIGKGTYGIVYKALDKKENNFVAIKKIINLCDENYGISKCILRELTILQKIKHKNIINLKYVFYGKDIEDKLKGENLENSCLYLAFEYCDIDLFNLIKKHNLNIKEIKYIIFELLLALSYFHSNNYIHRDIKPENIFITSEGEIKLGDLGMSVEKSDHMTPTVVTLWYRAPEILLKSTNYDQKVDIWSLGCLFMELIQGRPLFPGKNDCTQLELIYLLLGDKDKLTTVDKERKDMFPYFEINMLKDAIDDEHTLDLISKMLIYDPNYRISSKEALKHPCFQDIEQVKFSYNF
Chain of Protein kinase 7 (PK7), Plasmodium falciparum 3D7 (PF3D7_0213400) (Q7YTF7 1-343): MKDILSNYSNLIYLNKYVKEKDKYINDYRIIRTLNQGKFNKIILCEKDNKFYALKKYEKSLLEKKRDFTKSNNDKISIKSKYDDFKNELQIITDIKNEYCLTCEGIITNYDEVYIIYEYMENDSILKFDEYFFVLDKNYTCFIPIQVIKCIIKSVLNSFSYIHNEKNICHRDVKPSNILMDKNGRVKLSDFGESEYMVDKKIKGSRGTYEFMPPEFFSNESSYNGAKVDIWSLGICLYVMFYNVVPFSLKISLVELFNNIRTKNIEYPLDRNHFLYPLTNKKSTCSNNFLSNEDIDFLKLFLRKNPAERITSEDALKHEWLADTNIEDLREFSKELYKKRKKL

O=S(=O)(NCCN1CCCC1)c1ccc(-c2ccc(CN3Cc4ccccc4C3)cc2)s1
active: growth inhibition [4] 89%
inactive: growth inhibition [1] 18% | inhibition [2] 19% | inhibition [3] 5% | outcome [5] | outcome [6] | outcome [7] | outcome [8]

CC1CN(Cc2ccccc2)CCN1c1ccc(NC(=O)c2ccc(F)cc2)cc1 (stereo not given)
active: growth inhibition [1] 89% | growth inhibition [4] 87%
inactive: inhibition [2] -6% | inhibition [3] -5% | outcome [5] | outcome [6] | outcome [7] | outcome [8]

COc1ccccc1C1CCN(C2CCC(NC(=O)/C=C/c3cccc(C(F)(F)F)c3)CC2)CC1 (stereo not given)
inactive: growth inhibition [1] 34% | inhibition [2] 38% | inhibition [3] -3% | outcome [5] | outcome [6] | outcome [7] | outcome [8]
active: growth inhibition [4] 99%

O=S(=O)(Nc1cccc(CCN2CCC(N3CCCCC3)CC2)c1)c1ccc(Oc2ccccc2)cc1
active: growth inhibition [4] 100%
inactive: growth inhibition [1] 25% | inhibition [2] 28% | inhibition [3] 0% | outcome [5] | outcome [6] | outcome [7] | outcome [8]

CCC(ON1C(N)=NC(N)=NC1(C)C)c1ccccc1 (stereo not given)
inactive: growth inhibition [1] -5% | inhibition [3] -4% | outcome [5] | outcome [6] | outcome [7] | outcome [8]
active: inhibition [2] 61% | growth inhibition [4] 96%

Cc1cc(N2CCCN(CC3CCCCC3)CC2)nc(Nc2ccc(Br)cc2)n1
inactive: inhibition [2] 24% | inhibition [3] -1% | outcome [5] | outcome [6] | outcome [7] | outcome [8]
active: growth inhibition [1] 54% | growth inhibition [4] 95%

O=C(Nc1cccc(C(F)(F)F)c1)Nc1ccc2nonc2c1
inactive: inhibition [2] -4% | inhibition [3] 5% | outcome [5] | outcome [6] | outcome [7] | outcome [8]
active: growth inhibition [1] 76% | growth inhibition [4] 98%

CCCNCc1ccc(-c2ccc(CN(CCOC)C(=O)c3cscn3)cc2)nc1
inactive: growth inhibition [1] 16% | inhibition [2] 13% | inhibition [3] 2% | outcome [5] | outcome [6] | outcome [7] | outcome [8]
active: growth inhibition [4] 99%

OCC1CCN(Cc2ccc(-c3ccc(-c4nc5ccccc5[nH]4)cc3)cc2)CC1
inactive: inhibition [2] 37% | inhibition [3] 1% | outcome [5] | outcome [6] | outcome [7] | outcome [8]
active: growth inhibition [1] 84% | growth inhibition [4] 100%

COc1ccc(S(=O)(=O)Nc2ccc(C(=O)NCc3ccccc3C(F)(F)F)cc2)cc1N1CCN(CC2CC2)CC1
active: growth inhibition [4] 92%
inactive: growth inhibition [1] 5% | inhibition [2] 27% | inhibition [3] -3% | outcome [5] | outcome [6] | outcome [7] | outcome [8]

COc1ccc(OCCCN2CCCCC2)cc1S(=O)(=O)c1ccc(OCc2ccc(C(F)(F)F)cc2)cc1
inactive: growth inhibition [1] 8% | inhibition [3] -2% | outcome [5] | outcome [6] | outcome [7] | outcome [8]
active: inhibition [2] 52% | growth inhibition [4] 94%

Cc1noc(C)c1-c1cccc(CNCc2ccc(-c3ccc(-c4nc5ccc(C(F)(F)F)cc5[nH]4)s3)cc2)c1
inactive: inhibition [3] 3% | outcome [5] | outcome [6] | outcome [7] | outcome [8]
active: growth inhibition [1] 99% | inhibition [2] 54% | growth inhibition [4] 102%

COc1cc(Cc2cnc(N)nc2N)cc(OCCCCCC(N)=O)c1OC
inactive: growth inhibition [1] -3% | inhibition [2] -33% | inhibition [3] 0% | outcome [5] | outcome [6] | outcome [7] | outcome [8]
active: growth inhibition [4] 90%

COc1ccc(-c2ccc(NC(=O)c3ccc(C#N)cc3)cc2)cc1CN1CCN(C)CC1
inactive: growth inhibition [1] 49% | inhibition [2] 21% | inhibition [3] 1% | outcome [5] | outcome [6] | outcome [7] | outcome [8]
active: growth inhibition [4] 93%

FC(F)(F)c1ccc2nc(-c3cccc(-c4ccc(CNCCN5CCNCC5)cc4)c3)[nH]c2c1
active: growth inhibition [4] 96%
inactive: growth inhibition [1] 0% | inhibition [2] 17% | inhibition [3] 4% | outcome [5] | outcome [6] | outcome [7] | outcome [8]

O=C(/C=C/c1ccc(Cl)c(Cl)c1)NCCCCCN1CCC(NC(=O)NC2CCCC2)CC1
active: growth inhibition [4] 99%
inactive: growth inhibition [1] 31% | inhibition [2] 21% | inhibition [3] -1% | outcome [5] | outcome [6] | outcome [7] | outcome [8]

COc1ccc(C2C(C(=O)Nc3ccc(C)cc3Br)c3ccccc3C(=O)N2C)cc1 (stereo not given)
inactive: growth inhibition [1] 2% | inhibition [2] 4% | inhibition [3] 6% | outcome [5] | outcome [6] | outcome [7] | outcome [8]
active: growth inhibition [4] 96%

CC(C)(C)c1ccc2oc(=O)n(C3CCN(C(=O)c4ccc([N+](=O)[O-])o4)CC3)c2c1
inactive: inhibition [2] -8% | inhibition [3] -2% | outcome [5] | outcome [6] | outcome [7] | outcome [8]
active: growth inhibition [1] 87% | growth inhibition [4] 94%

COc1ccc(NC(=O)/C=C/c2ccccc2Cl)cc1OCCN1CCC(N(C)C)CC1
active: growth inhibition [4] 89%
inactive: growth inhibition [1] 19% | inhibition [2] 18% | inhibition [3] -2% | outcome [5] | outcome [6] | outcome [7] | outcome [8]

O=C(CCc1cccnc1)Nc1ccc(-c2cccc(-c3nc4ccc(F)cc4[nH]3)c2)cc1
inactive: growth inhibition [1] 9% | inhibition [3] 2% | outcome [5] | outcome [6] | outcome [7] | outcome [8]
active: inhibition [2] 67% | growth inhibition [4] 86%

O=C(Nc1ccc(OC2CCN(Cc3ccc(F)cc3)CC2)c(Cl)c1)c1ccc(F)cc1
inactive: inhibition [2] 37% | inhibition [3] -1% | outcome [5] | outcome [6] | outcome [7] | outcome [8]
active: growth inhibition [1] 95% | growth inhibition [4] 97%

O=S(=O)(c1ccc(OCc2ccc(Cl)cc2)cc1)c1cc2c(cc1OCc1ccccc1)CCN(CC1CC1)CC2
inactive: growth inhibition [1] -2% | inhibition [2] 19% | inhibition [3] -3% | outcome [5] | outcome [6] | outcome [7] | outcome [8]
active: growth inhibition [4] 82%

Nc1c(Cl)cc(C(O)CNCCCCCOCCc2ccc3ccccc3n2)cc1Cl (stereo not given)
inactive: inhibition [2] 9% | inhibition [3] -1% | outcome [5] | outcome [6] | outcome [7] | outcome [8]
active: growth inhibition [1] 97% | growth inhibition [4] 98%

Cc1ccc(C)c(NC(=O)Nc2ccc(C)c(-c3ccc(C(=O)Nc4ccncc4)cc3)c2)c1
active: growth inhibition [1] 59% | growth inhibition [4] 98%
inactive: inhibition [2] 46% | inhibition [3] -3% | outcome [5] | outcome [6] | outcome [7] | outcome [8]

O=C(/C=C/c1ccc(Cl)c(Cl)c1)NCCCCCN1CCCC(C(=O)Nc2ccc(Cl)c(Cl)c2)C1 (stereo not given)
active: inhibition [2] 53% | growth inhibition [4] 100%
inactive: growth inhibition [1] 11% | inhibition [3] -1% | outcome [5] | outcome [6] | outcome [7] | outcome [8]

CCCN1CCN(c2ccccc2NS(=O)(=O)c2ccc(C(=O)Nc3ccc(Cl)cc3)cc2)CC1
inactive: growth inhibition [1] 9% | inhibition [2] 17% | inhibition [3] -2% | outcome [5] | outcome [6] | outcome [7] | outcome [8]
active: growth inhibition [4] 84%

CN(CCCCNC(=O)c1cc2ccccc2[nH]1)C1CC2(CCN(C(=O)OC(C)(C)C)CC2)c2ccccc21 (stereo not given)
active: growth inhibition [1] 75% | growth inhibition [4] 86%
inactive: inhibition [2] 12% | inhibition [3] 2% | outcome [5] | outcome [6] | outcome [7] | outcome [8]

COc1cc(Cc2cnc(N)nc2N)cc(OCCCCC2NC(=O)NC2=O)c1OC (stereo not given)
inactive: growth inhibition [1] -1% | inhibition [2] 2% | inhibition [3] -3% | outcome [5] | outcome [6] | outcome [7] | outcome [8]
active: growth inhibition [4] 94%

O=C(Nc1cccc(-c2ccc(-c3nc4ccccc4[nH]3)cc2)c1)Nc1ccc2c(c1)OCO2
active: growth inhibition [4] 90%
inactive: growth inhibition [1] 8% | inhibition [2] 20% | inhibition [3] -1% | outcome [5] | outcome [6] | outcome [7] | outcome [8]

CCc1sc(CN(CCCNc2cc(=O)c3ccccc3[nH]2)Cc2sc(CC)c(Br)c2-c2ccsc2)c(-c2ccsc2)c1Br
inactive: inhibition [2] 10% | inhibition [3] 0% | outcome [5] | outcome [6] | outcome [7] | outcome [8]
active: growth inhibition [1] 98% | growth inhibition [4] 99%

Cc1ccc(NC(=O)c2ccc(CN3CCCN(CC4CCCCC4)CC3)cc2)cc1F
active: growth inhibition [1] 61% | inhibition [2] 51% | growth inhibition [4] 92%
inactive: inhibition [3] -2% | outcome [5] | outcome [6] | outcome [7] | outcome [8]

CC(CNC(=O)C(c1cc2ccccc2o1)N1CCN(C(c2ccccc2)c2ccccc2)CC1)c1ccccc1 (stereo not given)
inactive: inhibition [2] 2% | inhibition [3] -5% | outcome [5] | outcome [6] | outcome [7] | outcome [8]
active: growth inhibition [1] 89% | growth inhibition [4] 99%

Cc1ccc(Cn2cnc(N3CC(C)NC(C)C3)cc2=O)cc1NC(=O)Nc1ccc(-c2ccccc2)cc1 (stereo not given)
inactive: growth inhibition [1] 15% | inhibition [2] 18% | inhibition [3] 4% | outcome [5] | outcome [6] | outcome [7] | outcome [8]
active: growth inhibition [4] 96%

O=C(Cn1c(=O)oc2ccccc21)N1CCC(n2c(=O)n(CCCN3CCOCC3)c3ccccc32)CC1
inactive: inhibition [2] 11% | inhibition [3] 5% | outcome [5] | outcome [6] | outcome [7] | outcome [8]
active: growth inhibition [1] 101% | growth inhibition [4] 99%

Cc1cc(N)nc2ccc(-c3ccc(CCN)cc3)cc12
inactive: growth inhibition [1] 48% | inhibition [2] 31% | inhibition [3] -4% | outcome [5] | outcome [6] | outcome [7] | outcome [8]
active: growth inhibition [4] 101%

CN(C)CCCOc1ccc(CCNCc2cccc(Oc3ccc(Cl)cc3)c2)cc1
inactive: growth inhibition [1] 26% | inhibition [3] -4% | outcome [5] | outcome [6] | outcome [7] | outcome [8]
active: inhibition [2] 57% | growth inhibition [4] 94%

COC(=O)c1cccc(CNCc2cccc(-c3ccc(-c4nc5ccccc5[nH]4)s3)c2)c1
inactive: inhibition [2] -2% | inhibition [3] -6% | outcome [5] | outcome [6] | outcome [7] | outcome [8]
active: growth inhibition [1] 59% | growth inhibition [4] 93%

COc1cc2ccccc2cc1CNCCCCCCNCc1cc2ccccc2cc1OC
active: inhibition [2] 98% | growth inhibition [4] 101%
inactive: growth inhibition [1] 24% | inhibition [3] 6% | outcome [5] | outcome [6] | outcome [7] | outcome [8]

Cc1cc(NC(=O)N=C(N)N)ccc1Cl
active: growth inhibition [4] 100%
inactive: growth inhibition [1] 15% | inhibition [2] 11% | inhibition [3] 2% | outcome [5] | outcome [6] | outcome [7] | outcome [8]

CCS(=O)(=O)c1ccc(-c2cnc3[nH]cc(-c4ccc(N)cc4)c3c2)cc1
active: growth inhibition [1] 99% | growth inhibition [4] 92%
inactive: inhibition [2] 24% | inhibition [3] -5% | outcome [5] | outcome [6] | outcome [7] | outcome [8]
